Source: PubChem BioAssay AID372 (MTDP, 2006)
Out of some 100,000 compounds screened, about 770 (0.77%) were called active. This excerpt belongs to a sample that is enriched for actives. A number with no mark means an inactive call. Cut-off read from the data, not from the text of the source: active = inhibition above about 50%; inactive = the rest.

target: Gag-Pol polyprotein (Human immunodeficiency virus type 1 group M subtype B (isolate HXB2)) (UniProt P04585); experiment: RNase H inhibition, HIV 1 Gag Pol polyprotein, FRET biochemical assay, screening (AID 372); settings: HIV-1 RT RNase H, FRET RNA/DNA substrate fluorescence; at 10 µM; stronger effect = higher value

| SMILES | inhibition |
| --- | --- |
| CCOC(=O)c1cnn2c1NC1=C(CCc3ccccc31)C2C(F)(F)F (stereo unspecified) | 58% (active) |
| CCOC(=O)C1=C(C)N=c2s/c(=C\c3ccc(-c4ccc(C)c([N+](=O)[O-])c4)o3)c(=O)n2C1c1ccc(OC)c(OC)c1 (stereo unspecified) | 18% |
| N#Cc1c(-c2ccco2)c2c([nH]c1=S)CCCC2 | 63% (active) |
| O=C1c2ccccc2NC(c2ccccc2O)N1c1ccc(Cl)cc1 (stereo unspecified) | 12% |
| COc1ccc(OC)c(NC(=O)C(=O)NCc2ccncc2)c1 | 26% |
| O=C(NC(=S)Nc1cccc(-c2nc3cc(Cl)cc(Cl)c3o2)c1)c1cccc(F)c1 | 58% (active) |
| O=S(=O)(NC1CCCCCCC1)c1ccc(F)cc1 | 7% |
| COc1cc(/C=C(\C#N)c2nc3ccccc3s2)cc(Br)c1O | 5% |
| Cc1cc(C)cc(OCCOc2cccc(/C=C3\SC(=S)NC3=O)c2)c1 | 45% |
| CCOC(=O)N1CCN(CCC(=O)Nc2ccc3c(c2)OCO3)CC1 | 16% |
| O=C1NC(=O)N(c2cccc(F)c2)C(=O)/C1=C/c1cccn1-c1ccc(Br)cc1 | 54% (active) |
| O=C(NCC1CCCO1)/C(=C/c1cccc(Oc2ccccc2)c1)NC(=O)c1ccccc1 (stereo unspecified) | 0% |
| CCOc1ccc(N(CC(=O)N2CCC(C)CC2)S(=O)(=O)c2ccccc2)cc1 | 8% |
| COc1ccc(/C=C2/C(=O)NC(=O)N(Cc3ccco3)C2=O)c2ccccc12 | 48% |
| O=C1/C(=C\c2cc3c(cc2[N+](=O)[O-])OCO3)SC(=S)N1c1ccccc1 | 24% |
| COc1ccc(/C=N/NC(=S)Nc2cccc(C)c2)c2ccccc12 | 5% |
| O=C1NC(=O)N(c2cccc(F)c2)C(=O)/C1=C/c1cccn1-c1ccc(Cl)cc1 | 59% (active) |
| Cc1ccc(NC(=O)/C=C/c2ccc(Cl)cc2)cc1 | 8% |
| Cc1ccc2cc(C3=C/C(=C/c4cccc(Br)c4)C(=O)O3)ccc2c1 | 4% |
| COc1ccc(C2CC(=O)C3=C(C2)Nc2ccccc2NC3c2cccc(Cl)c2Cl)cc1OC (stereo unspecified) | 16% |
| Cc1ccc(CNC(=O)C(=O)NCC2CCCO2)cc1 (stereo unspecified) | 9% |
| Cc1ccc(-c2nc3ccccc3o2)cc1NC(=O)c1cccc(Cl)c1Cl | 43% |
| O=C1C(Cc2ccccc2)S/C(=N/N=C/c2cccc([N+](=O)[O-])c2)N1c1ccccc1 (stereo unspecified) | 20% |
| Cc1ccc2[nH]c(=O)c(C(=O)/C=C\c3ccc(Br)cc3)c(-c3ccccc3)c2c1 | 28% |

| SMILES | inhibition |
| --- | --- |
| O=C(O)c1cccc(C(=O)O)c1N(c1ccccc1)c1ccccc1 | 40% |
| O=C(O/N=C/c1ccc([N+](=O)[O-])cc1)c1cccs1 | 1% |
| COc1ccc(C(=O)NC(=S)Nc2ccc3oc(-c4ccccc4Cl)nc3c2)cc1Cl | 53% (active) |
| O=C(COc1ccc2ccccc2c1)N/N=C/c1ccccc1 | 4% |
| Cc1ccc(/C=C2\SC(=S)N(CCCC(=O)NCCc3ccccc3)C2=O)cc1 | 57% (active) |
| O=C(NCc1ccccn1)C(=O)Nc1ccc(Oc2ccccc2)cc1 | 54% (active) |
| CCOc1ccccc1OCCOc1ccc(C)cc1C(C)(C)C | 17% |
| Cc1ccc(-c2nc3cc(NC(=O)c4sc5ccccc5c4Cl)ccc3o2)cc1 | 20% |
| Oc1ccc(Nc2nc3ccccc3nc2Nc2ccc(O)cc2)cc1 | 12% |
| COC(=O)c1c(NC(=O)Cc2ccccc2)sc(C)c1C | 24% |
| CCOc1ccc(C(=O)NC(=S)Nc2ccc(-c3nc4ccc(C)cc4o3)cc2)cc1Cl | 56% (active) |
| N#C/C(=C/c1ccc(Cl)cc1)C(=O)Nc1ccc(O)cc1 | 60% (active) |
| COc1ccc(S(=O)(=O)N(CC(=O)NCc2ccc(Cl)cc2)Cc2ccccc2)cc1 | 60% (active) |
| COc1ccccc1/C=C/C(=O)c1c(-c2ccccc2)c2cc(Br)ccc2[nH]c1=O | 57% (active) |
| O=C(/C=C/c1ccccc1)Nc1nc2ccc(Br)cc2s1 | 48% |
| CCOc1cc(C(=O)Nc2ccc3c(c2)C(=O)c2ccccc2C3=O)cc(OCC)c1OCC | 0% |
| O=C(Nc1nc2ccccc2n1Cc1ccc(Cl)cc1)c1ccc(Cl)cc1 | 11% |
| Cn1c(=O)c2c(nc(Sc3nc4ccccc4o3)n2C)n(C)c1=O | 0% |
| C/C(=N/Nc1cc(-c2ccccc2)nc(-c2ccccc2)n1)c1ccc(O)cc1 | 4% |
| COc1ccc(C(=O)Nc2sc3c(c2C(N)=O)CCCCCC3)cc1OC | 0% |
| CCOc1ccc(C(=O)Nc2ccc3oc(-c4ccc(CC)cc4)nc3c2)cc1[N+](=O)[O-] | 16% |
| CCN1C(=O)/C(=C2\SC(=S)N(c3ccccc3)C2=O)c2ccccc21 | 4% |
| Cc1cccc(C)c1NC(=S)NC(=O)c1ccccc1 | 7% |
| CCOC(=O)c1c(C)oc2ccc(OC(=O)c3ccc(C)cc3)cc12 | 0% |

| SMILES | inhibition |
| --- | --- |
| O=C(NC(=S)Nc1ccc(O)c(-c2nc3ccccc3s2)c1)c1ccc(Cl)cc1 | 54% (active) |
| O=C1/C(=C/c2cccc(O)c2)SC(=S)N1c1ccc(O)cc1 | 26% |
| COc1ccc(/C=C/C(=O)Oc2ccc3c(c2)C(C)=CC(C)(C)N3)cc1 | 16% |
| O=C(Nc1cc(NC(=O)c2cc(Cl)ccc2Cl)ccc1Cl)c1ccccc1 | 20% |
| COc1cc(C(=O)Nc2ccc(Cc3ccc(NC(=O)c4cc(OC)c(OC)c(OC)c4)cc3)cc2)cc(OC)c1OC | 1% |
| COc1cc(-c2nc3sc4c(c3c(=O)[nH]2)CCCC4)ccc1OCC(=O)O | 5% |
| COc1ccc(Nc2nc(-c3cc4cc(OC)ccc4oc3=O)cs2)cc1 | 13% |
| CCOc1cccc(NC(=O)/C(C#N)=C\c2ccc(-c3cccc([N+](=O)[O-])c3)o2)c1 | 10% |
| COc1cc(NC(=S)NC(=O)c2cccc(Cl)c2)ccc1NC(=O)c1cc2ccccc2o1 | 11% |
| Fc1ccc(/C=N/c2ncn[nH]2)cc1 | 6% |
| COC(=O)C1=C(C)N(C)C(=O)/C1=C\c1ccco1 | 11% |
| COc1ccc(S(=O)(=O)Oc2cccc(/C=C3\SC(=S)NC3=O)c2)cc1 | 20% |
| CC1CCc2c(sc(N)c2C#N)C1 (stereo unspecified) | 57% (active) |
| CC(=O)Oc1ccc(C(=O)Nc2ccc(C)cc2C(=O)O)cc1 | 4% |
| CCOC(=O)c1sc(NC(=O)COc2ccccc2C)c(C(=O)OCC)c1C | 19% |
| CC(C)NC(=O)C12CC3(C)CC(C)(CC(C)(C3)C1)C2 | 0% |
| COc1ccc(C(=O)NC(=S)Nc2ccc(NC(=O)c3cc4ccccc4o3)c(OC)c2)cc1 | 7% |
| COc1ccc(/C=C2/SC(=O)N(CNc3ccc(I)cc3)C2=O)cc1 | 6% |
| CN=C(Nc1ccc2c(c1)OCO2)SC1CC(=O)N(c2ccc(Cl)cc2)C1=O (stereo unspecified) | 12% |
| COc1ccc(Cc2noc(-c3ccccc3Cl)n2)cc1OC | 23% |
| O=C(N/N=C/c1ccc(O)c(O)c1)c1cccc(I)c1 | 44% |
| O=c1c(O)c(-c2ccc3c(c2)OCO3)oc2ccccc12 | 0% |
| O=C1/C(=C/c2ccc(-c3ccc(Cl)cc3C(=O)O)o2)Sc2ccccc21 | 21% |
| Cc1ccc(-c2n[nH]c(=S)n2N=Cc2ccccc2OCC(=O)O)cc1 | 12% |

| SMILES | inhibition |
| --- | --- |
| Cc1cccc(C2=N/C(=C/c3ccc([N+](=O)[O-])cc3)C(=O)N2c2ccc(O)cc2)c1 | 44% |
| CC(=O)c1cccc(NC(=O)C2CCCCC2)c1 | 0% |
| O=C1N/C(=N\N=C\c2ccccc2O)SC1Cc1ccc(Br)cc1 (stereo unspecified) | 16% |
| CC1=C(C(=O)OCCc2ccccc2)C(c2ccc(Cl)c([N+](=O)[O-])c2)C2=C(CCCC2=O)N1 (stereo unspecified) | 2% |
| Cc1cc(/C=C2/C(=O)NC(=O)N(Cc3ccco3)C2=O)c(C)n1-c1ccc([N+](=O)[O-])cc1 | 14% |
| O=C(CSc1cc(Cl)ccc1Cl)Nc1cccc(C(F)(F)F)c1 | 9% |
| O=C(c1ccc(Cl)cc1)c1ccc(N2CCOCC2)c([N+](=O)[O-])c1 | 16% |
| O=C1N=c2ccc(Br)cc2=C1c1sc(=S)n(-c2ccc(Br)cc2)c1O | 15% |
| O=C(/C=C/c1ccco1)Nc1ccc2oc(-c3ccccc3)nc2c1 | 15% |
| CCSc1nc(-c2ccccc2)nc(C(Cl)Cl)n1 | 25% |
| Cc1cc(/C=C2/SC(=S)NC2=O)c(C)n1-c1cccc(Cl)c1 | 8% |
| COc1cc(/C=C2\SC(=S)NC2=O)ccc1OS(=O)(=O)c1ccc(C)cc1 | 24% |
| COc1cccc(OCCOC(=O)Nc2ccc(Cl)c(Cl)c2)c1 | 50% (active) |
| COc1ccc([N+](=O)[O-])cc1-c1ccc(/C=C(\C#N)c2nc3ccc(C)cc3[nH]2)o1 | 34% |
| COC(=O)c1ccc(NC(=O)Cc2ccc(OC)cc2)cc1 | 1% |
| Cc1ccc(C)c(NS(=O)(=O)c2cc(Cl)ccc2Cl)c1 | 47% |
| Cc1ccccc1NC1=C(Cl)C(=O)N(c2cccc(C)c2C)C1=O | 9% |
| Cc1cccc(-n2c(CCN3C(=O)c4ccccc4C3=O)nc3ccccc3c2=O)n1 | 14% |
| O=C(Nc1cccc(O)c1)c1cc2nc(-c3ccc(Cl)cc3)cc(C(F)(F)F)n2n1 | 11% |
| O=C(Nc1ccc2nn(-c3ccc(F)cc3)nc2c1)c1ccc(Cl)c([N+](=O)[O-])c1 | 52% (active) |
| CCOc1cc(/C=N/n2cnnc2)cc(Cl)c1OCCOc1cc(C)ccc1C(C)C | 10% |
| CCC(=O)Nc1sc(Cc2ccccc2)c(C)c1C(N)=O | 1% |
| Cc1onc(-c2ccccc2Cl)c1C(=O)N1CCN(c2ccc(Cl)cc2[N+](=O)[O-])CC1 | 55% (active) |
| O=C(Cc1ccccc1)Nc1ccc2oc(-c3cccc(Cl)c3)nc2c1 | 6% |
